Source: PubChem (National Center for Advancing Translational Sciences (NCATS))
Six1-Eya2 blk: Six1/Eya2 interaction inhibition; AlphaScreen GST-Six1/His-Eya2 binding, biochemical; hits give low values; activity change, % (no concentration beside the values); actives 0.56% (n = 360,000); AID 651725
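Compounds are tested against tagged Six1 and Eya2 proteins bridged by glutathione donor and nickel acceptor beads; after a one-hour incubation at 37 °C without light, AlphaScreen emission is recorded.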
CtBP-E1A inh: inhibitors of CtBP/E1A interaction. AlphaScreen GST-E1A/His-CtBP binding, 1536-well; hits give low values. actives 0.49% (n = 340,000). activity change, % (no concentration beside the values)
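Protein mix (5X: 125 nM each GST-E1A, His-CtBP) was incubated with pinned compound 2 h at 37 deg C in dark, in 50 mM Tris pH 8.0 buffer with 300 mM NaCl. Glutathione donor and nickel acceptor beads followed; AlphaScreen signal read after 1 h.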
CCT modulator: changes cytosolic chaperonin activity | purified chaperonin ATPase assay, HTRF ADP detection, 30 min | activity change, % (test concentration not listed), hits read low | actives 0.3% (n = 360,000); in the data active = activity change below about -30%
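We incubate TRiC, 40 or 20 nM final, with library compounds at 76 uM and 10 uM ATP for 30 min at 37 °C. ADP formed is detected with Transcreener HTRF reagents after 30 min at room temperature.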
pAkt inh: Akt phosphorylation inhibition | AID 651550 | actives 0.32% (n = 360,000) | Neuro2A IGF-stimulated pAkt S473 HTRF, 20 min; hits give low values | activity change, % for hits at 50 µM; in the data active = activity change below about -80%; inconclusive = mostly about -51% to -80%
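Single-point screen (50 µM final compound) in Neuro2A cells stimulated 20 min with 6 nM IGF at 37 deg C. After lysis, Ser473-phosphorylated Akt read by HTRF (ex 330 nm, em 615/665 nm) as the 665/615 ratio.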
Numbers without * were called inactive; i = inactive; ? = inconclusive; · = no result given; ! = not active in a repeat. The list is not random: actives were taken first. Their share in the collection is about 1.2%. Cut-off read from the data, not from the text of the source, unless noted: active = activity change below about -65%; inconclusive = mostly about -30% to -63%; inactive = weaker than that. % is set by controls: 0 for no effect and ±100 for the full control effect.

SMILES	Six1-Eya2 blk	CtBP-E1A inh	CCT modulator	pAkt inh
O=C(N[C@@H]1CC[C@H](CCn2cc(-c3ccccn3)nn2)O[C@@H]1CO)c1ccncc1	-76*	-20	·	i
COc1cc(NC(=O)c2cccs2)c(OC)cc1NC(=O)c1cccs1	-23	-18	-4	i
CC1(C)CC(=O)c2cc(C(=O)O)c(=O)n(-c3ccccc3)c2C1	-87*	-1	-2	i
S=C(NN=C(c1ccccc1)c1ccccn1)N(Cc1ccccn1)Cc1ccccn1	-94*	4	-1	i
Cn1c(=O)c(=O)n(C)c2cc([N+](=O)[O-])c([N+](=O)[O-])cc21	-10	10	-32*	i
Cc1ccc(NC(=O)c2ncn(CC(=O)NCC(C)c3ccccc3)n2)cc1C (stereo not given)	3	0	0	i
O=C(NC(=S)N1CCCc2ccccc21)c1ccccc1	-20	-16	-3	-114%*
O=C(C/C=N/OCc1ccc(F)cc1Cl)c1cnc(-c2ccccc2)s1	13	-3	4	-97%*
Oc1ccccc1N=Nc1nc(-c2ccccc2)c(-c2ccccc2)[nH]1	-67*	?	-1	i
CCOC(=O)C(=CNc1ccc(C)cc1C)C(=O)OCC	9	11	-1	i
CCCNC(=O)c1ccc2c(=O)c(O)c(-c3ccsc3)[nH]c2c1	?	-76*	-4	i
COC(=O)C1CCN(C(=O)COC(=O)CCc2nc3ccccc3c(=O)[nH]2)CC1	8	0	2	i
COC(=O)C[C@H]1CC[C@@H](NS(=O)(=O)c2ccc(C)cc2)[C@@H](CO)O1	3	4	·	i
S=c1[nH]nc(-c2ccccn2)n1/N=C/c1ccco1	-74*	0	-1	i
CCC(NC(=O)CCc1c(C)c2cc3c(-c4ccccc4)coc3cc2oc1=O)C(=O)O (stereo not given)	-23	-77*	-1	i
CC1(C)CC(=O)C=C(NC2CCCC(O)C2)C1 (stereo not given)	11	-15	0	i
Cc1c(C(=O)N2CCN(CC(=O)Nc3ccccc3Cl)CC2)oc2ccc(Br)cc12	2	2	-2	i
Cc1ccc(C(=O)n2nc(-c3ccccc3)nc2NCc2ccco2)cc1	0	3	-60*	i
COc1cccc(/C=N/NC(=O)C(=O)N2CCCCCC2)c1O	-82*	-89*	0	i
O=C(c1cc2cc(F)ccc2[nH]1)N1CCc2ccccc21	-4	-2	0	i
COc1ccc(CCn2c(=N)c(C(=O)NCc3ccco3)cc3c(=O)n4ccccc4nc32)cc1OC	-74*	·	0	i
COc1ccc(N2C(=O)C(Cl)=C(N3CCN(Cc4ccccc4)CC3)C2=O)cc1	?	-25	-2	i
COc1cccc(NC(=O)n2ncc3c(C)cccc32)c1	9	10	-3	i
COc1ccc(N=NC2C(=O)N(c3ccccc3)N=C2C)cc1 (stereo not given)	-73*	?	-1	i
CCCCCc1ccc(CC(=O)Nn2c(C)nc3ccccc3c2=O)cc1	3	7	-1	i
SMILES	Six1-Eya2 blk	CtBP-E1A inh	CCT modulator	pAkt inh
CCOC(=O)c1cnn(-c2ccccn2)c1N	3	5	-2	i
COc1ccc(OC)c(NC(=O)NNC(=O)c2cc3occc3[nH]2)c1	?	·	-68*	·
Cc1cc(C)c2c(=O)n3c(nc2c1)C(Cc1ccc(O)cc1)NC(=O)c1cc2ccccc2cc1-3 (stereo not given)	-8	-7	2	i
Cc1cccc(NC(=O)CCCN2C(=O)c3ccccc3C2=O)n1	0	7	-3	-111%*
Cc1cc(C(=O)NNC(=S)NC(=O)/C=C/c2ccccc2Cl)n[nH]1	-91*	-99*	0	i
O=[N+]([O-])c1cc(Cl)cc(/C=N/NC(=S)Nc2ccc(S(=O)(=O)N3CCOCC3)cc2)c1O	-91*	-98*	-1	i
COCc1cc(CN2CCCC2)c(O)c2ncccc12	-91*	-94*	2	i
COC(=O)CSc1nc2cc3c(cc2cc1C#N)OCO3	7	-9	-1	i
c1ccc2cc(C3OCC4(CCCC4)CO3)ccc2c1	9	0	0	i
OC(c1ccc(F)c(F)c1)c1ncc(-c2cccc(F)c2)[nH]1 (stereo not given)	-8	-10	1	i
CN(C1=C(N2CCCCC2)C(=O)c2ccccc2C1=O)c1ccccc1	-83*	-2	-8	i
O=C(Nc1cccc([N+](=O)[O-])c1)c1ccc(N2CCCC2=O)cc1	6	·	-1	i
O=C1N=C(N2CCOCC2)S/C1=C\c1ccccc1OS(=O)(=O)c1ccccc1	3	·	-4	i
N#CC1=C(SCC(N)=O)NC2=C(C(=O)c3ccccc32)C1c1ccc(Cl)cc1 (stereo not given)	-6	-3	1	i
Cc1cc(C(=O)Nc2cccc3c2O[C@@H](CN(C)S(C)(=O)=O)[C@H](C)CN([C@@H](C)CO)C3=O)n(C)n1	-2	10	-32*	i
Cc1cc(C)cc(NC(=O)CN(C)S(=O)(=O)c2cnc[nH]2)c1	7	0	-6	-116%*
CN(C)c1ccc(N=Nc2cccc(F)c2)cc1	-78*	-67*	1	i
O=C(CNC(=O)c1cccs1)N/N=C/c1ccc(O)cc1O	-86*	?	-2	i
O=S(=O)(c1ccc(NC(=S)NN=Cc2ccccc2O)cc1)N1CCCCC1	-86*	-89*	0	i
CC(C)N1CCC(C)(C(=O)Nc2ccc(Cl)c(Cl)c2)C1 (stereo not given)	1	0	0	i
COc1ccccc1N1CCN(C2CCCN(C(=O)CN3CCCC3=O)C2)CC1 (stereo not given)	-1	5	-2	i
CN(C)c1ccc(CC(=O)N2CCCCC2c2cc(C(=O)Nc3ccccc3)no2)cc1 (stereo not given)	-22	-8	0	i
CCOC(=O)c1cc(C(C)(C)C)oc1CNC(=O)c1c(C)oc2c1CCCC2	-3	-3	-54*	i
COc1ccc(/C=N/NC(=O)C2C(=O)NCC2c2ccccc2)c(OC)c1 (stereo not given)	4	5	-1	i
COc1ccc(C(=O)Nc2ccc(N3CCN(C(=O)c4ccccc4C)CC3)cc2)cc1	7	-4	2	i
SMILES	Six1-Eya2 blk	CtBP-E1A inh	CCT modulator	pAkt inh
CCc1cc(=O)oc2c3c(cc(OCC(=O)NCCN4CCOCC4)c12)OC(C)(C)CC3	-6	3	-1	i
O=C(/C=C/c1ccc([N+](=O)[O-])cc1)OCC(=O)N1CCCCCC1	-10	-72*	1	i
CCC(=O)N1CCN=C1SCc1ccccc1Cl	0	7	-63*	i
O=C(COC(=O)/C=C/c1cccc(F)c1)Nc1cccc(S(=O)(=O)NC2=NCCCCC2)c1	-17	?	0	i
COc1cccc(CN2CC(C(=O)N(C)CCc3ccccc3)CCC2=O)c1 (stereo not given)	5	2	-1	i
COc1ccc(-c2noc(-c3ccccc3C(=O)NCc3ccco3)n2)cc1OC	-8	-12	-1	i
CCN(CC)S(=O)(=O)c1ccc(C)c(NC(=O)COc2ccc(Cl)cc2Br)c1	0	2	-56*	i
O=C(c1cc2ccccc2[nH]1)N(Cc1cccnc1)CC1CCCN(C2CCCCC2)C1 (stereo not given)	2	-1	-1	i
